From PubChem BioAssay (EPA / NIEHS)
Values joined by “and” are separate entries in the source; they are usually repeats but may differ in a detail not shown here. Equal values may be shown once. A structure can be active in one record and inactive in another. Active and inactive are the calls of the source. Rule for the calls: active = hit-call score of the fitted dose curve at least 0.9, where 1 is the maximum; inactive = score below 0.9.

Columns and labels:
[1] = ATG_RORE_CIS: Attagene CIS-FACTORIAL HepG2 Assay for human RAR-related Orphan Receptor Element (RORE) (AID 2282959); conditions: HepG2 Attagene cis-factorial RORE reporter, mRNA; actives raise or lower the signal
Method in brief: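 Multiplexed reporter assay measuring mRNA induction from a cis promoter element in transiently transfected HepG2 cells after 24 h treatment. Detection via RT-PCR and capillary electrophoresis fluorescence; DMSO serves as baseline.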

[2] = ATG_Sox_CIS: Attagene CIS-FACTORIAL HepG2 Assay for human SRY-box transcription factor (SOX) (AID 2282960); conditions: HepG2 Attagene cis-factorial SOX reporter, mRNA; actives raise or lower the signal
Method in brief: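 Cells were transfected with reporter constructs under cis-regulatory promoters, then exposed to chemicals for 24 h. Reporter transcripts were quantified by fluorescence after RT-PCR and capillary electrophoresis; activity was fitted in both directions against DMSO.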

[3] = target: Transcription factor Sp1 (Homo sapiens) (UniProt P08047); test: ATG_Sp1_CIS: Attagene CIS-FACTORIAL HepG2 Assay for human Specificity Protein 1 (Sp1) (AID 2282961); conditions: HepG2 Sp1 cis-reporter transcription, actives raise or lower the signal
Method in brief: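 Measures mRNA induction of an Sp1-linked reporter in HepG2 cells 24 h post-dosing. Multiplexed reporters read by RT-PCR and capillary electrophoresis; DMSO serves as negative control and baseline.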

[4] = ATG_SREBP_CIS: Attagene CIS-FACTORIAL HepG2 Assay for human Sterol Regulatory Element Binding (SREBP) (AID 2282962); conditions: HepG2 Attagene cis-factorial SREBP reporter, mRNA; actives raise or lower the signal
Method in brief: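 Transfected HepG2 (cis-regulated reporter library, endogenous TFs) → compound 24 h → total RNA → oligo(dT) RT → reporter-specific PCR → FAM primer extension, HpaI cut → CE fluorescence. Fit bidirectional vs DMSO.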

[5] = target: Signal transducer and activator of transcription 3 (Homo sapiens) (UniProt P40763); test: ATG_STAT3_CIS: Attagene CIS-FACTORIAL HepG2 Assay for human Signal Transducer and Activator of Transcription 3 (STAT3) (AID 2282963); conditions: HepG2, Attagene cis-factorial STAT3 reporter transcription; actives raise or lower the signal
Method in brief: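 Endogenous STAT3-responsive cis-element activity was read in transiently transfected HepG2 cells after 24 h treatment. Reporter transcripts were quantified via RT-PCR and capillary electrophoresis, with DMSO as negative control and bidirectional curve fitting.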

[6] = ATG_TA_CIS: Attagene CIS-FACTORIAL HepG2 Assay for human TA Basal Promoter (AID 2282964); conditions: HepG2 Attagene CIS-factorial TA basal promoter reporter; actives raise or lower the signal
Method in brief: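 HepG2 cells transiently transfected with multiplexed cis-promoter reporter units, dosed 24 h. Reporter mRNA measured by RT-PCR, 6-FAM labelling, HpaI digestion and capillary electrophoresis; bidirectional fit versus DMSO baseline, serving as background control.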

[7] = ATG_TCF_b_cat_CIS: Attagene CIS-FACTORIAL HepG2 Assay for human T-Cell-Factor with beta-catenin (TCF/b-cat) (AID 2282965); conditions: HepG2 TCF/beta-catenin cis-reporter transcription, actives raise or lower the signal
Method in brief: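 Endogenous transcription factor activity is captured through cis-promoter reporter constructs transiently introduced into human HepG2 liver cells. Induced reporter mRNA is measured after 24 h and fitted bidirectionally relative to DMSO.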

[8] = ATG_TAL_CIS: Attagene CIS-FACTORIAL HepG2 Assay for human TAL Basal Promoter (AID 2282966); conditions: HepG2 Attagene cis-factorial TAL promoter reporter; actives raise or lower the signal;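 note: background control endpoint measuring basal TAL promoter reporter mRNA not a specific factor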
Method in brief: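 HepG2 cells were transiently transfected with promoter-driven multiplexed reporter units and dosed for 24 h. Reporter mRNA was measured by RT-PCR with capillary electrophoresis fluorescence; bidirectional fits used DMSO as baseline, serving as a background control.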

[9] = ATG_TGFb_CIS: Attagene CIS-FACTORIAL HepG2 Assay for human Transforming Growth Factor (TGF) (AID 2282967); conditions: HepG2 Attagene CIS TGFb reporter, mRNA transcription; actives raise or lower the signal
Method in brief: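 HepG2 cells transiently transfected with cis-promoter-driven multiplexed reporter units; 24 h compound exposure. Reporter mRNA measured by RT-PCR, 6-FAM labeling, HpaI digestion and capillary electrophoresis; bidirectional fit versus DMSO baseline.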

[10] = ATG_VDRE_CIS: Attagene CIS-FACTORIAL HepG2 Assay for human Vitamin D Receptor Element (VDRE) (AID 2282968); conditions: HepG2 VDRE cis-reporter transcription, actives raise or lower the signal
Method in brief: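 Reporter mRNA induction, quantified by capillary electrophoresis of fluorescently labelled RT-PCR products, was read 24 h after dosing HepG2 cells carrying transiently transfected cis-regulated reporter units; gain or loss relative to DMSO.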

Measured: AC50

Transcription factor Sp1 (Homo sapiens), sequence (P08047 whole entry, looked up): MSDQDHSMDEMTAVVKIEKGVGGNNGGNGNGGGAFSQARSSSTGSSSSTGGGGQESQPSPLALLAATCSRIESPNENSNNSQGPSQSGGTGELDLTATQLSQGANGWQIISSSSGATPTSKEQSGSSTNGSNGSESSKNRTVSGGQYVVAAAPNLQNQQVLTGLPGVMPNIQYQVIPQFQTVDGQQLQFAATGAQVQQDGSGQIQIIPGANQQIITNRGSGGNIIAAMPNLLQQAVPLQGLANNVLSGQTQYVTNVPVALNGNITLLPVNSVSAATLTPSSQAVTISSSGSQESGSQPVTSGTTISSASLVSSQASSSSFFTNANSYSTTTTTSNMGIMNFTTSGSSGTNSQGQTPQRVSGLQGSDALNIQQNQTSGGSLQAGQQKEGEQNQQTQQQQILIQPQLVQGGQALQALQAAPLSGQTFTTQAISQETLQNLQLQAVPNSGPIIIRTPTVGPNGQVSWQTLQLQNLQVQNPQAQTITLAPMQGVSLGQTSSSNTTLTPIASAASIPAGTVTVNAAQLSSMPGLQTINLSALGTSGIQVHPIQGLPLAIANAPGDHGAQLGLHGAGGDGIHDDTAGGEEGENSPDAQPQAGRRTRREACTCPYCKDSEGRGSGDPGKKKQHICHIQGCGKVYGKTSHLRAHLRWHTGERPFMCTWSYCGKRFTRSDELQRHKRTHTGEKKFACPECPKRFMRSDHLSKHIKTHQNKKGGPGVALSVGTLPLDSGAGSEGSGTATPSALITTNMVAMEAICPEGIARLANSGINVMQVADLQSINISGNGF
Signal transducer and activator of transcription 3 (Homo sapiens), sequence (P40763 whole entry, looked up): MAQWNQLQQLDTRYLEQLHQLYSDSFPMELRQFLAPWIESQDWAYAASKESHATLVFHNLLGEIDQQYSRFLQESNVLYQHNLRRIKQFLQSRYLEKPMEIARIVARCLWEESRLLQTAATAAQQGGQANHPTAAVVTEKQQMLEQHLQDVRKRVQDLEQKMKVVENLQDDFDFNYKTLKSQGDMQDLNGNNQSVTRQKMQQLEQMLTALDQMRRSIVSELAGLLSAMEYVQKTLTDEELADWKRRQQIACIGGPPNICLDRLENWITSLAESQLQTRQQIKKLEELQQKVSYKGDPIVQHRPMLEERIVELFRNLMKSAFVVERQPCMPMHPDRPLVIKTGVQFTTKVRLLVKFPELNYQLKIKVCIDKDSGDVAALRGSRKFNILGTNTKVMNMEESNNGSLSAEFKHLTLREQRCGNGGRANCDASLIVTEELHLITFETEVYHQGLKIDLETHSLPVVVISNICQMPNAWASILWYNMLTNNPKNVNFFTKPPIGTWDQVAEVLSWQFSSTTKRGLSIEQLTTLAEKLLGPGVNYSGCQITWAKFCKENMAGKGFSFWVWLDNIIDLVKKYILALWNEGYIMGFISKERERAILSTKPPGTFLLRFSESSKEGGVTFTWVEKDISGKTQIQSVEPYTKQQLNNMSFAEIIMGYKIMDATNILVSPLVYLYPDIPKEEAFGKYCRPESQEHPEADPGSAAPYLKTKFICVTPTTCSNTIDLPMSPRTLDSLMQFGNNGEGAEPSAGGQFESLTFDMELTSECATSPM

CC(=O)Nc1ccc(O)cc1
inactive: [1] | [2] | [3] | [4] | [5] | [6] | [7] | [8] | [9]

O=C(C=C(O)C(F)(F)F)C(F)(F)F
inactive: [1] | [2] | [3] | [4] | [5] | [6] | [7] | [8] | [9] | [10]

O=C(CC(=O)C(F)(F)C(F)(F)C(F)(F)F)c1cccs1
active: [1] 15.6 µM | [3] 39.6 µM | [4] 16.2 µM and 80.3 µM | [8] 81 µM and 34.2 µM | [10] 11 µM
inactive: [1] | [2] | [3] | [5] | [6] | [7] | [9] | [10]

Oc1ccc(Cc2ccccc2O)cc1
active: [10] 64.5 µM
inactive: [1] | [2] | [3] | [4] | [5] | [6] | [7] | [8] | [9]

CCOC=O
inactive: [1] | [2] | [3] | [4] | [5] | [6] | [7] | [8] | [9] | [10]

Nc1ccn([C@@H]2O[C@H](CO)[C@@H](O)C2O)c(=O)n1 (some centres not stated)
inactive: [1] | [2] | [3] | [4] | [5] | [6] | [7] | [8] | [9] | [10]

CC(C)(c1ccc(Oc2ccc(N)cc2)cc1)c1ccc(Oc2ccc(N)cc2)cc1
active: [10] 3.6 µM
inactive: [1] | [2] | [3] | [4] | [5] | [6] | [7] | [8] | [9]

Oc1cccc2c(O)cccc12
inactive: [1] | [2] | [3] | [4] | [5] | [6] | [7] | [8] | [9] | [10]

CCC(C)c1ccccc1O (configuration not stated)
active: [7] 164 µM | [10] 74.6 µM
inactive: [1] | [2] | [3] | [4] | [5] | [6] | [7] | [8] | [10]

COC(=O)C(F)(F)C(F)(F)C(F)(F)F
inactive: [1] | [2] | [3] | [4] | [5] | [6] | [7] | [8] | [9] | [10]

CN(C)CCOC(c1ccccc1)c1ccccc1
active: [4] 45.5 µM
inactive: [1] | [2] | [3] | [5] | [6] | [7] | [8] | [9]
